Measurements from PubChem BioAssay.
Calls of active or inactive are those of the source.

Columns and labels:
[1] = binders of probe aFSTL3 on microarray, primary screen, stem cell growth factor project, biochemical, small-molecule microarray, fluorescence 635/667 (AID 1064); conditions: higher = more signal;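 also: measures binding of the biotinylated anti-FSTL3 antibody to printed compounds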
[2] = binders from COS7 lysate, DM2A8 probe, primary screen, torsin A project, cell lysate, small-molecule microarray, fluorescence 635/667 (AID 1065); conditions: higher = more signal, COS7 lysate expressing mutant human TOR1A
[3] = binders of probe aFGF2 on microarray, primary screen, stem cell growth factor project, biochemical, small-molecule microarray, fluorescence 635/667 (AID 1067); conditions: higher = more signal;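 also: measures binding of biotinylated aFGF2 protein to printed compounds on slides; z-score merges feature fluorescence and signal-to-noise across triplicate slides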
[4] = binders of probe aFGF10 on microarray, primary screen, stem cell growth factor project, biochemical, small-molecule microarray, fluorescence 635/667 (AID 1071); conditions: higher = more signal;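 also: score merges 667 nm spot intensity and signal to noise from triplicate slides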
[5] = biological target: Neurogenic locus notch homolog protein 2 (Homo sapiens) (UniProt Q04721); assay: Notch2 binders on small-molecule microarrays, primary screen, biochemical, small-molecule microarray, 635 nm fluorescence, stem cell growth factors (AID 1073); conditions: Notch2 binding, higher = more signal
[6] = biological target: Pro-neuregulin-1, membrane-bound isoform (Homo sapiens) (UniProt Q02297); assay: NRG1 binders on small-molecule microarrays, primary screen, psychiatric disease protein project, biochemical, small-molecule microarray, fluorescence 635/667 (AID 1075); conditions: NRG1 binding, 635 nm fluorescence, higher = more signal;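 also: score combines 667 nm spot fluorescence with signal to noise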
[7] = system: Neuregulin-1 EGF-like domain; assay: binders of neuregulin-1 EGF-like domain, primary screen, biochemical, small-molecule microarray, 635 nm fluorescence (AID 1081); conditions: small-molecule microarray binding, higher = more signal;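 also: binding of the protein to compounds printed on small-molecule microarray slides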
[8] = FRG1 promoter luciferase signal modulators, primary screen, FRG1 inhibition for FSHD, cell-based, C2C12 myotubes, firefly/Renilla luciferase, luminescence (AID 1084); conditions: higher = more signal, called active from +8 up or from −8 down
[9] = binders of probe aFST on microarray, primary screen, stem cell growth factor project, biochemical, small-molecule microarray, fluorescence 635/667 (AID 1086); conditions: higher = more signal;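 also: score merges 667 nm fluorescence with signal-to-noise of each printed compound spot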
[10] = binders of probe aHhip on microarray, primary screen, stem cell growth factor project, biochemical, small-molecule microarray, fluorescence 635/667 (AID 1087); conditions: higher = more signal;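 also: score merges spot fluorescence at 667nm with spot signal to noise ratio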

Pro-neuregulin-1, membrane-bound isoform (Homo sapiens), sequence (Q02297 whole entry, looked up, the tested form may be a part, canonical isoform): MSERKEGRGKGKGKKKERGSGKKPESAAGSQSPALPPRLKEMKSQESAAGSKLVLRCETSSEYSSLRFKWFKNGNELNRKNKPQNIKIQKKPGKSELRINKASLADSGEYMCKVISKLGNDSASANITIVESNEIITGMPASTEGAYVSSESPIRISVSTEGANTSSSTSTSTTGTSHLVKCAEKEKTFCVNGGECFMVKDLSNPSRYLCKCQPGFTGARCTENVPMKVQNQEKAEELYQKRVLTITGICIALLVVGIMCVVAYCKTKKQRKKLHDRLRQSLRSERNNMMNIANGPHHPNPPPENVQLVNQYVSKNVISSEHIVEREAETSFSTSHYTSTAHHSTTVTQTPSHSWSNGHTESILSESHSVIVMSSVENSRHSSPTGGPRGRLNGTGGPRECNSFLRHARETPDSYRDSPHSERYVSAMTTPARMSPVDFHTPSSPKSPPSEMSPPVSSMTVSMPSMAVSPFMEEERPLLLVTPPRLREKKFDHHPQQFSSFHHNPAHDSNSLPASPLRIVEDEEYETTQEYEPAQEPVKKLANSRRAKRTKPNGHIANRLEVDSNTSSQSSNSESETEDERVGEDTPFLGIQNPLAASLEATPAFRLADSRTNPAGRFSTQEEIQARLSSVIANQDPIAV
Neurogenic locus notch homolog protein 2 (Homo sapiens), sequence (Q04721 whole entry, looked up, canonical isoform): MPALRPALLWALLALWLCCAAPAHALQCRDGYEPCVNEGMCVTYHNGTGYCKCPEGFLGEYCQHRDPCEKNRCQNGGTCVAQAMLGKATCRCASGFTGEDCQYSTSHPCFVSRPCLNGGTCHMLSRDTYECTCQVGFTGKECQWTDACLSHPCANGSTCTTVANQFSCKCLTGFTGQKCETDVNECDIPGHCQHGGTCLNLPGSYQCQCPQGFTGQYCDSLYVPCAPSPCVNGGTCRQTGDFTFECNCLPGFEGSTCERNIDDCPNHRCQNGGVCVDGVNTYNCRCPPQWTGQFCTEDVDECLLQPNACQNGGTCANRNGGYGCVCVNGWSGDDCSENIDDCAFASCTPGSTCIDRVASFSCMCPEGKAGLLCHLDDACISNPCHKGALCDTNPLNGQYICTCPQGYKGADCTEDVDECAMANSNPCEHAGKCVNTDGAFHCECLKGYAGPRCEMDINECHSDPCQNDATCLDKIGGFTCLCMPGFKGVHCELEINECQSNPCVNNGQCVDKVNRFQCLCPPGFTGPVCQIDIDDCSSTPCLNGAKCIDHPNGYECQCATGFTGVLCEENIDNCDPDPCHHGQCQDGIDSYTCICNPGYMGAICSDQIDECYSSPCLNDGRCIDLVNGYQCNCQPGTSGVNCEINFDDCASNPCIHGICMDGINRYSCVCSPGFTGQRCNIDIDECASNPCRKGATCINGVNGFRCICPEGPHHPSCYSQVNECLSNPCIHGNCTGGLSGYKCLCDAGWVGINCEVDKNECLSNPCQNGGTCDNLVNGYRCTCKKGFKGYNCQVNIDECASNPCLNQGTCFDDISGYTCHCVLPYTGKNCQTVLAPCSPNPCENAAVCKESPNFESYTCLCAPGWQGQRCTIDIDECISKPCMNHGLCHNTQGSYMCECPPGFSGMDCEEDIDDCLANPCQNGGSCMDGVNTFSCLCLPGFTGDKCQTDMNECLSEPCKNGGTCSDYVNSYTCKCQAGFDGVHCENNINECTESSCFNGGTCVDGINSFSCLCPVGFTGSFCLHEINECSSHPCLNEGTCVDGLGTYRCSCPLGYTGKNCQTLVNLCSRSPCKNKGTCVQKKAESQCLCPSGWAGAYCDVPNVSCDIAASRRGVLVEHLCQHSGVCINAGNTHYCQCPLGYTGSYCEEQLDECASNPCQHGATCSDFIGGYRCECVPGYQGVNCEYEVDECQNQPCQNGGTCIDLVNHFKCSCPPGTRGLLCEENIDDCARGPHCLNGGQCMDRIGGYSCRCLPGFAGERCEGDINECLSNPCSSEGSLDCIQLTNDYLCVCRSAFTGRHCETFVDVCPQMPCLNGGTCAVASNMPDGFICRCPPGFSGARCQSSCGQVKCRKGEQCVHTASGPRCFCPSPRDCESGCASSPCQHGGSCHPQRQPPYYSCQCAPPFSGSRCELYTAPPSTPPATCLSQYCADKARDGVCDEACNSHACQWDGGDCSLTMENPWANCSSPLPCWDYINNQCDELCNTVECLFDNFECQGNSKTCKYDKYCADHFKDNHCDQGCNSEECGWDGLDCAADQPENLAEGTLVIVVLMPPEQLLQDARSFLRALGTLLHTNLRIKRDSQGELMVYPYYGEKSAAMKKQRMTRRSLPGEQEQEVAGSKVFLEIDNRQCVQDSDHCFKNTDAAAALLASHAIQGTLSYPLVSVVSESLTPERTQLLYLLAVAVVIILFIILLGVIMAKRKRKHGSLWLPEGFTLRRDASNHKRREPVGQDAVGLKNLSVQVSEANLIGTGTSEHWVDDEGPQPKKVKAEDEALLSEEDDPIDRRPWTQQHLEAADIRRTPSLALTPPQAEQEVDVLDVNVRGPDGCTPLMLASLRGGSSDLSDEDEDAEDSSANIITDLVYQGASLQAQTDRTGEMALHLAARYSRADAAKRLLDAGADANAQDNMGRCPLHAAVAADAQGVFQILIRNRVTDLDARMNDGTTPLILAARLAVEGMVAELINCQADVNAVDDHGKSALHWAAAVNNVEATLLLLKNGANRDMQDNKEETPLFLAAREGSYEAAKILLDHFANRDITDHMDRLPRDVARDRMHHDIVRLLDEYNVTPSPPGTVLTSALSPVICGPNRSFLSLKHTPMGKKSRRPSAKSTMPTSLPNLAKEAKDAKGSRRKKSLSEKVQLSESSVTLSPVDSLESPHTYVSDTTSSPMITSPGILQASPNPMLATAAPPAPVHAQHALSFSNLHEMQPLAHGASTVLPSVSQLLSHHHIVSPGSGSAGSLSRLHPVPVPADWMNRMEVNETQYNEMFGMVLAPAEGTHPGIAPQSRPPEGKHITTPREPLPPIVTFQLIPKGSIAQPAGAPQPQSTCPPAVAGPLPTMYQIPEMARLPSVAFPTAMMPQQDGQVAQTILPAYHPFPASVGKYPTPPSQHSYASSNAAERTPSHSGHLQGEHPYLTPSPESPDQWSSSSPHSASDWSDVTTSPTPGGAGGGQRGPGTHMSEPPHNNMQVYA

Row | SMILES | composite z-score [1] | composite z-score [2] | composite z-score [3] | composite z-score [4] | composite z-score [5] | composite z-score [6] | composite z-score [7] | z-score [8] | composite z-score [9] | composite z-score [10]
1 | COCCOC(=O)N1C(=O)[C@@]2(c3ccccc31)[C@H](C(N)=O)[C@H]1C(=O)O[C@H](c3ccccc3)[C@H](c3ccccc3)N1[C@@H]2c1ccc(O)cc1 | 0.0458 | 0.209 | 0.0709 | 0.166 | -0.248 | 1.32 | 1.24 | -0.939 (inactive) | -0.404 | 0.0215
2 | O=C1C2C=CC(C(O)c3ccc4c(c3)OCO4)N(Nc3ccc([N+](=O)[O-])cc3)C2C(=O)N1c1ccccc1 (stereo not given) | -0.407 | 0.566 | 0.0019 | 0.791 | 1.05 | 0.626 | 0.65 | -0.383 (inactive) | 0.314 | -0.134
3 | O=C(CS)NCCCCCNC(=O)[C@@H]1C[C@@H]2C(=O)NCC(=O)N2[C@@H]1c1ccc(O)cc1 | -0.0188 | 0.654 | -0.11 | 0.0152 | -0.966 | 0.317 | 1.39 | 0.111 (inactive) | -0.155 | -0.0003
4 | CCC(CC)C(O)C1C=CC2C(=O)N(c3ccccc3)C(=O)C2N1Nc1ccccc1 (stereo not given) | 0.525 | 0.814 | 0.21 | 0.974 | 1.62 | 1.94 | 1.27 | -1.31 (inactive) | 1.42 | -0.216
5 | [N-]=[N+]=Nc1ccccc1C[C@]1(C(=O)N2CCCCC2)COC(c2ccc(OCCCO)cc2)=N1 | -0.11 | 0.0405 | 0.0605 | 0.87 | 0.708 | 1.64 | 0.995 | -2.42 (inactive) | 0.755 | -0.353
6 | O=C1O[C@@H](c2ccccc2)[C@@H](c2ccccc2)N2[C@@H](c3ccc(OCCO)cc3)[C@]3(C(=O)Nc4ccc(C#CC5=CCCCC5)cc43)[C@@H](C(=O)N3CCCCCCC3)[C@H]12 | 3.69 | 1.51 | 0.753 | 0.867 | 1.49 | 1.38 | 1.26 | 1.75 (inactive) | 3.12 | 0.354
7 | C=CCC(OC(C)=O)[C@@H]1[C@@H](N(Cc2ccc(-c3cccc(C(F)(F)F)c3)o2)C(=O)Cc2ccc(OC)cc2)c2cc(OCCCO)ccc2N1C(=O)c1ccc2ccccc2c1 (stereo not given in full) | 0.0929 | -0.404 | -0.043 | -0.608 | -0.654 | 0.522 | -0.125 | 0.782 (inactive) | 0.234 | -0.236
8 | O=C1C[C@@](C(=O)NCc2ccccc2)(c2ccc([N+](=O)[O-])cc2)[C@@H](c2ccc(CO)cc2)N1CC12CC3CC(CC(C3)C1)C2 | -0.237 | 0.447 | 0.0024 | 0.435 | 0.815 | 0.939 | 1.27 | -2.72 (inactive) | 0.282 | -0.0994
9 | COC(=O)[C@@]1(Cc2ccc(OC)cc2)[C@H]2c3cc(C(=O)N(C)C)n(Cc4ccc(C(F)(F)F)nc4)c3C[C@H]2CN1C(=O)c1ccccc1 | 0.125 | 0.114 | 0.0343 | 0.459 | 1.53 | 1.34 | 1.01 | 0.515 (inactive) | 0.597 | -0.0237
10 | C=CC[C@@]1(C(=O)N2CCCCC2)N=C(c2ccc(OCCCO)cc2)O[C@@H]1c1ccccc1CN=[N+]=[N-] | 0.134 | 0.432 | 0.084 | 0.378 | 1.6 | 1.8 | 1.32 | -1.43 (inactive) | 0.938 | -0.219
11 | NC(=O)NCC#Cc1ccc2c(c1)[C@]1(C(=O)N2)[C@H](C(=O)O)[C@H]2C(=O)O[C@H](c3ccccc3)[C@H](c3ccccc3)N2[C@@H]1c1ccc(O)cc1 | 2.62 | -0.0893 | -0.0098 | -0.135 | 0.053 | 0.441 | -0.293 | 1.5 (inactive) | 1.83 | 0.182
12 | COC(=O)[C@]1(Cc2ccccc2)N=C(c2ccc(OCCCO)cc2)O[C@@H]1c1ccccc1N=[N+]=[N-] | -0.186 | 0.179 | -0.0268 | -0.13 | 0.473 | 0.314 | 0.764 | 4.51 (inactive) | 0.551 | 0.0373
13 | CC(C)[C@@H](C(=O)O)n1cc(C2(O)CCCCC2)nn1 | -0.401 | -0.938 | -0.183 | 0.78 | 0.63 | 0.394 | 0.451 | 0.356 (inactive) | 0.27 | -0.218
14 | COC(=O)[C@@]1(CCC(=O)OC(C)(C)C)N=C(c2ccc(OCCCO)cc2)O[C@H]1c1ccccc1 | 0.579 | -0.168 | -0.024 | -0.0016 | 0.124 | 0.916 | 0.774 | 0.174 (inactive) | -0.164 | 0.0505
15 | C=CC[C@]1(C(=O)N2CCOCC2)N=C(c2ccc(OCCCO)cc2)O[C@H]1c1ccccc1N=[N+]=[N-] | -0.0247 | 0.572 | 0.102 | 0.642 | 1.24 | 1.8 | 1.25 | -0.322 (inactive) | 1.2 | 0.0596
